Reference: PubChem BioAssay (NCATS)
Values joined by “and” are separate entries in the source; they are usually repeats but may differ in a detail not shown here. Equal values may be shown once. Inconclusive results are not listed. Active and inactive are the calls of the source. Unless noted, calls come from the whole dose curve; as a rule, active = well fitted curve in the direction sought with a large enough effect; inconclusive = small, poorly fitted or top-dose-only effect, or another doubt; inactive = no such curve, though single readings can be large; an effect the other way counts as inactive or inconclusive.

Legend:
[1] = Cell Viability - Jurkat (AID 426;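 active = dose-dependent loss of cell ATP signal giving a full or clear fitted curve, ranked by lower potency value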;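 note: potency is the fitted concentration of half-maximal effect; cells exposed to compound for 40 hours at 37 °C before ATP read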); conditions: qHTS
Procedure, shortened: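 Cytotoxicity taken as drop in cellular ATP (CellTiter-Glo luminescence, 20 min room temperature) after 40 hr, 37C treatment of 5000 Jurkat Clone E6-1 cells per well; concentration-response fitted with Hill equation for AC50.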

[2] = Cell Viability - HepG2 (AID 433; calls by dose curve;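 note: potency is the fitted concentration of half-maximal effect; potency for ATP loss meaning cytotoxicity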); conditions: qHTS
Procedure, shortened: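 In this qHTS format, a 40 h, 37 °C compound incubation of HepG2 cells in complete medium precedes a 20 min CellTiter-Glo step at room temperature. Tamoxifen and doxorubicin serve as positive controls; Hill-equation fits yield AC50.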

[3] = Cell Viability - MRC5 (AID 434; calls by dose curve;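 note: potency is the fitted concentration of half-maximal effect; cells exposed to compound for 40 hours at 37 °C; potency reflects cytotoxicity seen as loss of intracellular ATP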); conditions: MRC5 lung fibroblast viability, qHTS
Procedure, shortened: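 Decrease in intracellular ATP, quantified by luciferase light output, reflects compound toxicity toward MRC5 cells exposed for 40 hr in complete culture medium. Concentration-response curves, scaled between DMSO and 100 uM tamoxifen, gave AC50 values.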

[4] = Cell Viability - NIH 3T3 (AID 541); conditions: NIH 3T3 cell viability, qHTS; activity change, negative = cytotoxicity: at 92.2 µM (top of the series); note: nearly all actives have a fitted effect of over 25% in size; note: potency is the fitted concentration of half-maximal effect;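 for activity change, negative = cytotoxicity: plate controls were DMSO alone for no effect and tamoxifen positive control for full effect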
Procedure, shortened: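 Intracellular ATP (CellTiter-Glo luminescence, 20 min at room temperature) measured after 40 hr compound exposure at 37 °C of 1000 NIH 3T3 mouse fibroblasts/well in complete medium; AC50 derived by Hill-equation modelling of qHTS concentration-response curves.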

[5] = Cell Viability - H-4-II-E (AID 543); conditions: H-4-II-E rat hepatoma viability; series mostly up to 92.2 µM; note: nearly all actives have a fitted effect of over 35% in size; note: potency is the fitted concentration of half-maximal effect
Procedure, shortened: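 CellTiter-Glo luminescence (intracellular ATP) measured after 40 h compound exposure at 37 °C in H-4-II-E rat hepatoma cells seeded at 1500/well. Values are AC50s fitted with the standard Hill equation.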

[6] = Cellular Toxicity (caspase-3) Jurkat (AID 655); conditions: Jurkat caspase-3 activation, luminescence; caspase-3 activation: at 92.2 µM (top of the series), DMSO = 0%, tamoxifen = 100%;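 note: cells exposed to compound for 16 h at 37 °C before reading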; note: potency is the fitted concentration of half-maximal effect
Procedure, shortened: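 qHTS in human Jurkat T-cell leukemia line: 16 hr compound treatment at 37 °C, caspase-3/7 activity measured by Caspase-Glo luminescence. AC50 derived from Hill equation.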

[7] = Cellular Toxicity (caspase-3) BJ (AID 658); conditions: BJ fibroblasts, luminescence; Potency: caspase-3 activation; series mostly up to 91.7 µM; note: potency is the fitted concentration of half-maximal effect
Procedure, shortened: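 Plated BJ cells (1000/well) rested 5 hr, received compound for 16 hr at 37 °C, then Caspase-Glo 3/7 reagent for 1 hr at room temperature before luminescence reading.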

[8] = Cellular Toxicity (caspase-3) NIH 3T3 (AID 666); conditions: NIH 3T3 caspase-3 activation, apoptosis/toxicity; series mostly up to 92.2 µM;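 note: caspase signal read after 16 h compound exposure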; note: potency is the fitted concentration of half-maximal effect;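 for caspase-3 activation: 0% = DMSO basal and 100% = 100 µM tamoxifen stimulation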
Procedure, shortened: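 Caspase-Glo 3/7 luminescence reported caspase activation in 1000 NIH 3T3 cells/well after 16 h compound exposure at 37 C. DMSO set basal and 100 uM tamoxifen set 100% stimulation; concentration-response modeled with the Hill equation for AC50.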

[9] = target: Cytochrome P450 3A4 (Homo sapiens) (UniProt P08684); assay: qHTS Assay for Inhibitors and Substrates of Cytochrome P450 3A4 (AID 884); conditions: recombinant CYP3A4, Luciferin-PPXE luminescence; series mostly up to 57.1 µM; note: potency is the fitted concentration of half-maximal effect; nearly all actives have a fitted effect of over 50% in size
Cytochrome P450 3A4 (Homo sapiens), sequence (P08684 whole entry, looked up): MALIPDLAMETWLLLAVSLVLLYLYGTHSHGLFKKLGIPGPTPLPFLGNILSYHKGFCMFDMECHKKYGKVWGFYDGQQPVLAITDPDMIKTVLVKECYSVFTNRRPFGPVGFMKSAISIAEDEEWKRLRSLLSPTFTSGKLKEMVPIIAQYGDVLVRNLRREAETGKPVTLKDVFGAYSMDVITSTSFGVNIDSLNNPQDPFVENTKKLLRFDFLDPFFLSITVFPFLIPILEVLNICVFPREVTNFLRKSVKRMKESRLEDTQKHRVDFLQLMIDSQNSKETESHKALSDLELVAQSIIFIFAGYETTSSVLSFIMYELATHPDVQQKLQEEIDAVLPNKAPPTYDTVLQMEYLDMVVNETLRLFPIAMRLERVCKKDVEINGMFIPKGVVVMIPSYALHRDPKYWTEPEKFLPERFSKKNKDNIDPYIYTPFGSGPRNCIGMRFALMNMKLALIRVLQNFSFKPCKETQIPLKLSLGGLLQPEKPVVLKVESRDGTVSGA
Procedure, shortened: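 Luminescent readout of luciferin produced by CYP3A4 (20 nM) dealkylation of Luciferin-PPXE, 25 uM (its KM). NADPH-driven reaction ran 60 min at RT after 10 min compound preincubation; data scaled to 57 uM ketoconazole as 100% inhibition.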

[10] = MultiTox-Fluor Cytotoxicity Assay - LYMP1-001 - Dead Cells (AID 946); conditions: LYMP1-001 lymphoblastoid cells, dead-cell protease fluorescence; series mostly up to 92.2 µM; note: potency is the fitted concentration of half-maximal effect
Procedure, shortened: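 Seed 2500 LYMP1-001 cells/well, incubate 5 hr at 37 C; add compound, 16 hr at 37 C; add MultiTox-Fluor reagent, 60 min RT; read dead-cell fluorescence Ex/Em=485/520. Normalize to DMSO and 15 uM tetraoctylammonium bromide.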

[11] = Cell Viability - LYMP1-003 - Assay at 24 hr (AID 963); conditions: LYMP1-003 lymphoblastoid cell viability; series mostly up to 92.2 µM; note: potency is the fitted concentration of half-maximal effect
Procedure, shortened: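 Concentration-response qHTS: ATP loss measured by CellTiter-Glo luminescence after 24 h compound exposure at 37 C. Cells were LYMP1-003 human lymphoblastoid, 2500 per well. AC50 derived via standard Hill equation modeling.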

[12] = Cell Viability - LYMP2-003 (AID 965); conditions: LYMP2-003 lymphoblastoid cell viability; series mostly up to 92.2 µM;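 note: cells exposed to compounds for 24 h before reading; nearly all actives have a fitted effect of over 50% in size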; note: potency is the fitted concentration of half-maximal effect;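 for activity change, negative = cytotoxicity: 0% = DMSO only and full effect = 92 µM tetraoctylammonium bromide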
Procedure, shortened: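 qHTS, human lymphoblastoid line, 2500 cells/well, complete medium. 24 h drug, 37 C. ATP-based luminescent readout; Hill-fit AC50.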

[13] = Cell Viability - LYMP2-007 (AID 979); conditions: LYMP2-007 lymphoblastoid cell viability; series mostly up to 92.2 µM;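 note: cells exposed to compound for 24 h before reading; nearly all actives have a fitted effect of over 60% in size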; note: potency is the fitted concentration of half-maximal effect;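 for activity change, negative = cytotoxicity: 0% = DMSO only and the negative end = 92 µM tetraoctylammonium bromide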
Procedure, shortened: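 AC50 values come from Hill-equation fits of luminescent intracellular ATP (CellTiter-Glo, 30 min, room temperature) following 24 h compound exposure at 37 C. Cells: LYMP2-007 lymphoblastoid line, 2500 per well, in complete culture medium.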

[14] = Cell Viability - LYMP1-002 - Assay at 24 hr (AID 993); conditions: LYMP1-002 lymphoblastoid cells viability; series mostly up to 92.2 µM; note: potency is the fitted concentration of half-maximal effect; for activity change, negative = cytotoxicity: % is set by controls: 0 for no effect and ±100 for the full control effect
Procedure, shortened: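 qHTS cytotoxicity at 24 h: CellTiter-Glo ATP luminescence in lymphoblastoid line LYMP1-002 incubated with compound at 37 °C. Concentration-response modeled with the Hill equation for AC50; tetraoctylammonium bromide served as positive control.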

[15] = qHTS assay for small molecule agonists of the antioxidant response element (ARE) signaling pathway measured by Nrf2-dependant transcriptional activity - cell viability counter screen (AID 720653; active = well fitted curve in the direction sought with a large enough effect in the repeat runs; an effect the other way counts as inactive or inconclusive; note: potency is the fitted concentration of half-maximal effect; for max response: % is set by controls: 0 for no effect and ±100 for the full control effect); conditions: ARE-bla HepG2 viability, CellTiter-Glo ATP luminescence, 16 h; max response: hits give low values
Procedure, shortened: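 ARE-bla HepG2 cells (2,000/well) rested 5 hrs at 37C/5% CO2, then exposed to compounds in DMSO for 16 hrs. Viability was read in the same wells as intracellular ATP by luminescence, 30 min at room temperature after reagent addition.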

[16] = Cellular Toxicity (caspase-3) SHSY5Y (AID 657); conditions: SH-SY5Y caspase-3 activation; series mostly up to 91.7 µM
Procedure, shortened: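 Readout: caspase-cleaved peptide-aminoluciferin substrate driving luciferase light in SH-SY5Y neuroblastoma cells after 16 h treatment. Response normalized to DMSO and 10 uM staurosporine controls.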

[17] = Cellular Toxicity (caspase-3) MRC-5 (AID 659); conditions: MRC-5 cells, luminescence, normalized: DMSO 0%, 10 µM staurosporine 100%; series mostly up to 91.7 µM
Procedure, shortened: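 Apoptosis readout in MRC-5 cells: luciferase light generated after caspase 3/7 cleaves a peptide-aminoluciferin substrate, measured post 16 hr compound incubation at 37 °C.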

[18] = Cellular Toxicity (caspase-3) Mesangial (AID 660); conditions: mesangial cells, normalized: DMSO 0%, 100 µM tamoxifen 100%; at 91.7 µM (top of the series);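 note: combined caspase 3 and 7 activity read by Caspase-Glo luminescence; cells exposed to compound for 16 h before the caspase read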
Procedure, shortened: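 Caspase 3/7 activation measured by Caspase-Glo 3/7 luminescence (20 min, room temperature) following 16 h exposure of mesangial cells (1000/well); AC50 from Hill-equation fit, normalized to DMSO and 100 uM tamoxifen.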

[19] = Cellular Toxicity (caspase-3) SK-N-SH (AID 661); conditions: SK-N-SH caspase-3 activation, qHTS; caspase-3 activation: at 91.7 µM (top of the series), DMSO as zero, staurosporine as full; note: potency is the fitted concentration of half-maximal effect
Procedure, shortened: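 Caspase 3/7 activation was read by luminogenic substrate cleavage after 16 hour treatment of SK-N-SH cells. Signal was scaled between DMSO and 10 uM staurosporine, and concentration-response data were fitted with the Hill equation for AC50.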

[20] = Cellular Toxicity (caspase-3) Hek293 (AID 664); conditions: HEK293 caspase-3 activation, DMSO = 0%, 100 µM tamoxifen = 100%; at 92.2 µM (top of the series);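 note: cells exposed to compound for 16 h at 37 °C before readout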
Procedure, shortened: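 Concentration-response qHTS: caspase 3/7 activation measured by luminescent aminoluciferin substrate cleavage after 16 h compound exposure of Hek 293 cells. AC50 from Hill equation, with DMSO as basal and 100 uM tamoxifen as 100%.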

CCCCCCCC[N+](CCCCCCCC)(CCCCCCCC)CCCCCCCC
active: Potency [1] 7.74 µM | Potency [2] 4.92 µM | Potency [3] 10.3 µM | Potency [4] 3.16 µM | Potency [5] 12.6 µM | Potency [6] 12.6 µM | Potency [7] 12.6 µM | Potency [8] 31.6 µM | Potency [9] 12.6 µM | Potency [10] 6.31 µM | Potency [11] 7.94 µM | Potency [12] 10 µM | Potency [13] 2.51 µM | Potency [14] 3.16 µM | Potency [15] 28.2 µM

Cc1cc(Nc2ccc(O)cc2)ccc1N
inactive: Potency [3] > 92 µM | Potency [16] | Potency [7] | outcome [17] | caspase-3 activation [18] 23.2% | caspase-3 activation [19] 12.7% | caspase-3 activation [20] -8.9% | Potency [10] | Potency [11] | Potency [14]
active: Potency [1] 7.82 µM | activity change, negative = cytotoxicity [4] -158% | Potency [5] 39.8 µM | Potency [12] 50.1 µM | Potency [13] 31.6 µM

Cc1ccc(S(=O)(=O)Oc2ccc(N=Nc3ccc(-c4ccc(N=Nc5c(O)ccc6cc(S(=O)(=O)O)cc(S(=O)(=O)O)c56)c(C)c4)cc3C)cc2)cc1
inactive: Potency [3] > 92 µM | Potency [6] | Potency [16] | Potency [7] | outcome [17] | caspase-3 activation [18] -0.709% | caspase-3 activation [19] -0.915% | caspase-3 activation [20] -1.72% | Potency [8] | Potency [10] | Potency [12]

Cc1cc(O)c(C(C)(C)C)cc1Sc1cc(C(C)(C)C)c(O)cc1C
inactive: Potency [8]
active: Potency [1] 16.3 µM | Potency [2] 32.3 µM | Potency [3] 40.2 µM | Potency [5] 25.1 µM | caspase-3 activation [18] 140% | caspase-3 activation [20] 230% | Potency [10] 31.6 µM | Potency [11] 39.8 µM | Potency [12] 31.6 µM | Potency [13] 31.6 µM | Potency [14] 31.6 µM

O=Cc1ccc(Cl)c(Cl)c1
inactive: Potency [2] > 92 µM | Potency [3] > 92 µM | Potency [4] | Potency [5] | Potency [6] | Potency [16] | Potency [7] | outcome [17] | caspase-3 activation [18] -1.53% | caspase-3 activation [19] 1.15% | caspase-3 activation [20] 1.45% | Potency [8] | Potency [10] | Potency [11] | Potency [12] | Potency [13] | Potency [14] | max response [15] 7.11%

O=C1OC2(c3cc(Br)c(O)c(Br)c3Oc3c2cc(Br)c(O)c3Br)c2c(Cl)c(Cl)c(Cl)c(Cl)c21
active: Potency [4] 25.1 µM | Potency [9] 20 µM
inactive: Potency [3] > 92 µM | Potency [6] | Potency [16] | Potency [7] | outcome [17] | caspase-3 activation [18] -1.97% | caspase-3 activation [19] 0.172% | caspase-3 activation [20] -0.811% | Potency [8] | Potency [10] | Potency [11] | Potency [12] | Potency [13] | Potency [14] | max response [15] -22.4%

O=C=Nc1ccc(Cc2ccc(N=C=O)cc2)cc1
inactive: Potency [1] > 92 µM | Potency [2] > 92 µM | Potency [3] > 92 µM | Potency [4] | Potency [5] | Potency [6] | Potency [16] | Potency [7] | outcome [17] | caspase-3 activation [18] -0.349% | caspase-3 activation [19] 0.0206% | caspase-3 activation [20] -1.82% | Potency [8] | Potency [10] | Potency [11] | Potency [12] | Potency [13] | Potency [14] | max response [15] -1.3% and -0.206%

Nc1ccc2cc3ccccc3cc2c1
inactive: Potency [1] > 92 µM | Potency [2] > 92 µM | Potency [3] > 92 µM | Potency [4] | Potency [5] | Potency [6] | Potency [16] | Potency [7] | outcome [17] | caspase-3 activation [18] -0.235% | caspase-3 activation [19] -1.26% | caspase-3 activation [20] -0.457% | Potency [8] | Potency [10] | Potency [11] | Potency [12] | Potency [13] | Potency [14] | max response [15] -4.4%

c1cc(OCC2CO2)cc(OCC2CO2)c1 (stereo not given)
inactive: caspase-3 activation [20] 8.84% | Potency [11] | Potency [14] | max response [15] -40% and -11.6%
active: Potency [1] 41.9 µM | Potency [3] 34.7 µM | activity change, negative = cytotoxicity [4] -149% | Potency [5] 39.8 µM | Potency [19] 12.6 µM
